The nature of the assay: NCI Yeast Anticancer Drug Screen. Data for the rad52 strain (AID 147).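 Further: 0% = growth of vehicle-treated control cultures.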 The conditions noted are these: S. cerevisiae rad52 mutant growth inhibition, hits give high values. The method, then:
Growth inhibition of yeast strains with defined genetic alterations is measured as a screen for potential anti-cancer activity. Selected strains with alterations in DNA damage repair or cell cycle control were exposed to compounds and growth inhibition was measured relative to vehicle treated controls. The strain used in this assay is rad52

Compounds without any hit were thinned out: in the full panel of roughly 79,000, 15% have a hit. Unmarked numbers belong to inactive results. The source made the active and inactive calls. No stated cut-off is given here; in the data, active means growth inhibition above about 70%; inactive means the rest.

For `NC(=S)N1N=C2c3ccccc3CC[C@H]2[C@@H]1c1ccc(Cl)cc1`, the growth inhibition (at 1.2 µM) is 26%; the growth inhibition (at 3.7 µM) was 31%; the growth inhibition (at 11.0 µM) was 39%; the growth inhibition (at 33.0 µM) is 48%; the growth inhibition (at 100.0 µM) is 88% (active).

Regarding `CCOC(=O)CC1(C)/C(=N\Nc2ccc([N+](=O)[O-])cc2[N+](=O)[O-])CCC2C1CCC1(C)C(C(C)CCCC(C)C)CCC21` (stereo not given), the growth inhibition is, setting by setting: (at 1.2 µM) 0%; (at 3.7 µM) 0%; (at 11.0 µM) 0%; (at 33.0 µM) 1%; (at 100.0 µM) -2%.

As to `S=C(NCc1ccccn1)N/N=C/c1ccccn1`, the growth inhibition reads like this: (at 1.2 µM) 98% (active); (at 3.7 µM) 99% (active); (at 11.0 µM) 99% (active); (at 33.0 µM) 99% (active); (at 100.0 µM) 98% (active).

On to `c1c[nH]c(CN2CCN(Cc3ncc[nH]3)CC2)n1`, for which the growth inhibition is 0% (at 1.2 µM); 72% (active) (at 3.7 µM); 96% (active) (at 11.0 µM); 97% (active) (at 33.0 µM); 98% (active) (at 100.0 µM).

Take `CC(C)OC(=O)NNc1c(Cl)cc(Cl)cc1Cl`: the growth inhibition is, setting by setting: (at 1.2 µM) -2%; (at 3.7 µM) -2%; (at 11.0 µM) 2%; (at 33.0 µM) 6%; (at 100.0 µM) 5%.

For the molecule `O=C1c2cccc3cccc(c23)C(=O)N1O`, the growth inhibition is, setting by setting: (at 1.2 µM) -3%; (at 3.7 µM) 3%; (at 11.0 µM) 1%; (at 33.0 µM) 24%; (at 100.0 µM) 84% (active).

Consider `CC(=O)CC(c1ccccc1)c1c(O)c2ccccc2oc1=O` (stereo not given), for which the growth inhibition (at 1.2 µM) is 5%; the growth inhibition (at 3.7 µM) is -1%; the growth inhibition (at 11.0 µM) is -4%; the growth inhibition (at 33.0 µM) was 16%; the growth inhibition (at 100.0 µM) was 75% (active).

For `Nc1ccc2c(c1)C(=O)c1c(F)cccc1-2`, the growth inhibition is -3% (at 1.2 µM); 5% (at 3.7 µM); 17% (at 11.0 µM); 69% (at 33.0 µM); 97% (active) (at 100.0 µM).

The values are drawn from PubChem BioAssay (NCI).
